Hits are enriched below; roughly 7.9% of the tested compounds scored in any of these assays.
KB-V1 cytotox: kills drug-selected multidrug resistant KB-V1 cells; KB-V1 MDR cells viability, CellTiter-Glo, 72 h; Potency, µM (titrated, usually from 46.1 µM), usual class: cytotoxic; 3.4% of 400,000 active; AID 1347076; further: on the % scale 0 is the no-effect control and ±100 the full control effect; nearly all actives have a fitted effect of over 60% in size
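Drug-selected KB-V1 cells, grown in DMEM lacking phenol red with 10% FBS, receive compound titrations; after three days at 37 degrees C, surviving cell ATP is quantified by CellTiter-Glo luminescence and responses normalized and curve-fitted.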
MCF10A rereplic: DNA re-replication induction in MCF 10a cells. MCF 10A DNA re-replication, Hoechst nuclear intensity, 48 h. Potency, µM (series often up to 46.1 µM), for the others: at the top dose activity, positive = re-replication, hits mostly activators. 2.9% of 350,000 active; further: % of control where 0% means no effect; nearly all actives have a fitted effect of over 50% in size
KB-3-1 cytotox: kills parental KB-3-1 adenocarcinoma cells | AID 1347075 | 1.4% of 400,000 active | KB-3-1 viability, CellTiter-Glo ATP luminescence, 72 h | Potency, µM (titrated, usually from 46.1 µM), usual class: cytotoxic; further: on the % scale 0 is the no-effect control and ±100 the full control effect; nearly all actives have a fitted effect of over 60% in size
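Screening of KB-3-1 cells (DMEM, 10% FBS, phenol-red free) ran from lowest to highest compound concentration; after 72 h at 37 °C viability was read luminescently and curves fitted.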
HT1080NT lethal: kills 2HG-producing HT-1080-NT fibrosarcoma cells | Potency, µM (top dose mostly 46.1 µM), for inactives: at the highest dose activity, negative = less viability, actives largely listed as cytotoxic | 1.6% of 360,000 active | HT-1080-NT fibrosarcoma viability, CellTiter-Glo ATP luminescence, 48 h | AID 686970;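 further: NT is the 2HG producing partner of a matched IDH1 knockdown line; 0% = DMSO-treated cells and -100% = media-only wells without cells; nearly all actives have a fitted effect of over 55% in size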
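Luminescent CellTiter-Glo readout after 48 hours of compound exposure at 37 degrees C defined viability of HT-1080-NT cells. Activity was normalized to DMSO wells and cell-free media wells; concentration-response curves were fitted and assigned curve classes.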
HT1080 IDH1KD tx: toxicity to HT-1080 IDH1 knockdown cells (counter line); HT-1080 IDH1 knockdown viability, ATP luminescence, 48 h; Potency, µM (top dose mostly 46.1 µM), inactives show at the highest dose activity, negative = toxicity, most hits filed as cytotoxic; 2% of 360,000 active; AID 686971;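 further: 0% = DMSO wells and -100% = cell-free medium wells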
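IDH1KD HT-1080 cells, 750/well, RPMI + 5% FBS; compound pinned after 2 h settling; 48 h, 37 °C; CellTiter-Glo luminescence; % activity normalised to DMSO and no-cell wells; curves fitted, classed by r2 and efficacy.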
SW480 rerep: inducers of DNA re-replication in SW480 colon cancer cells | SW480 DNA re-replication, Hoechst DNA content imaging, 48 h | Potency, µM (series often up to 46.1 µM), without a hit: top-dose re-replication activation, most hits filed as activators | 1.8% of 340,000 active; further: % of control where 0% means no effect; nearly all actives have a fitted effect of over 55% in size
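SW480 cells exposed to compounds for 48 hr at 37 C, 5% CO2, then Hoechst-stained 40 min. Nuclear DNA content imaged by fluorescence scanning (405 nm excitation, 500-530 nm emission); re-replication scored as increased high-intensity nuclei.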
Active calls of the source: *; i = inactive; ? = inconclusive; / = no result shown; ! = a repeat was not active; [ ] = remark or other dose. The call rests on the fitted dose curve; in most records, active means well fitted curve in the direction sought with a large enough effect; inconclusive means small, poorly fitted or top-dose-only effect, or another doubt; inactive means no such curve, though single readings can be large; an effect the other way counts as inactive or inconclusive. Potency means the concentration at half of the fitted maximal effect.

SMILES	KB-V1 cytotox	MCF10A rereplic	KB-3-1 cytotox	HT1080NT lethal	HT1080 IDH1KD tx	SW480 rerep
O=[N+]([O-])c1ccc(C(O)CN=Cc2ccc(O)cc2O)cc1 (configuration not stated)	i	16.4µM*	i	11.6µM*	8.2µM*	9.8%
Cc1ccc2nc(-c3cccc(S(=O)(=O)N4CC(C)OC(C)C4)c3)cn2c1 (configuration not stated)	?	7.3%	?	-0.9%	-11.6%	-27.2%
CC(C)N(C(=O)NC(=O)Nc1ccc(S(=O)(=O)N2CCCC2)cc1)S(C)(=O)=O	i	0.651µM*	i	-2.9%	-6.9%	2.4%
COc1ccc(NC2CCCN(C(=O)CCc3cn[nH]c3)C2)cc1 (configuration not stated)	i	-33.5%	i	18.7%	26.4%	-11.9%
CC(Nc1nc(N2CCCCC2)nc2ccccc12)c1ccccc1 (configuration not stated)	?	?	11.2µM*	?	?	0.1%
Cc1cccc(N(Cc2cc(=O)[nH]c3ccccc23)C(=O)CCl)c1	?	?	i	20.6µM*	?	?
O=C(Nc1ccccc1)C1CCOC1=O (configuration not stated)	i	-3.3%	i	4.0%	-6.6%	-33.0%
Cc1ccc2c(Cl)c(C(=O)NCc3cccnc3)sc2c1	14.6µM*	10.7%	i	-2.0%	0.8%	0.8%
CC(=O)c1cccc(NC(=O)c2cccc3c(-c4cnn(C)c4)coc23)c1	?	/	i	10.3%	18.2%	/
CC(C)C1C(=O)N(Cc2cn(CCC3OCCCO3)nn2)CCS(=O)(=O)N1Cc1ccc(-c2ccc(Cl)cc2)cc1 (configuration not stated)	i	/	i	6.0%	8.3%	/
O=C(Oc1c(Cl)cc(Cl)c2cccnc12)N1CCCCC1	i	5.1%	i	-0.6%	-8.3%	6.9%
COCCn1c(C)c(C)c(S(=O)(=O)c2ccccc2)c1N	i	-8.4%	i	3.5%	10.3%	-6.1%
Cn1c(Sc2ccc(C(F)(F)F)cc2[N+](=O)[O-])nnc1-c1ccccc1	20.6µM*	13.1%	i	-25.2%	-10.5%	4.5%
Cc1c(C(=O)NCc2ccccc2C(F)(F)F)sc(=O)n1Cc1ccc(S(=O)(=O)N(C)C)cc1	8.2µM*	/	?	-9.7%	-24.3%	/
O=C(NCCC1CCCCN1S(=O)(=O)c1ccccc1)C(=O)NC1CCCC1 (configuration not stated)	?	2.6%	i	1.2%	2.8%	-2.2%
CC(=O)Nc1ccc(CN2CCc3c([nH]c4ccccc34)C2c2ccccn2)cc1 (configuration not stated)	?	21.7%	?	23.1µM*	18.4µM*	?
Cc1c(C(=O)Nc2ccccc2Cl)sc2ncnc(N(C)C3CCCCC3)c12	i	/	i	/	/	/
O=[N+]([O-])c1ccc2nc(Cl)nc(-c3ccccc3)c2c1	i	-0.3%	i	-2.4%	-3.0%	-5.1%
O=C(Cn1c(=O)n(-c2ccccc2)c(=O)c2ccc(C(=O)NCc3ccc4c(c3)OCO4)cc21)Nc1ccc(F)c(Cl)c1	i	/	i	/	/	/
O=C(c1ccc2nc(Cc3cccc(Cl)c3)oc2c1)N1CCC(O)CC1	i	3.8%	i	19.9%	19.9%	-11.6%
Clc1ccc(-c2nnc3sc(-c4ccc(Br)o4)nn23)c(Cl)c1	?	9.2µM*	i	-5.1%	-2.9%	3.2%
COc1ccc(S(=O)(=O)N2CCOCC2)cc1NC(=O)CCNC(=O)c1ccc([N+](=O)[O-])cc1	i	?	i	-3.1%[9.24 µM]	5.8µM*	?
Cc1onc(-c2c(F)cccc2Cl)c1C(=O)Nc1ccc(Cl)c(S(=O)(=O)N(C)C)c1	?	-5.0%	i	-9.4%	-0.3%	-5.4%
O=C1CN2Cc3c(ccc(Cl)c3Cl)N=C2N1	0.164µM*	7.3%	i	-3.9%	1.5%	?
O=C(N/N=C/c1ccccn1)c1ccccc1	i	?	i	-2.8%	-22.8%	8.3%
SMILES	KB-V1 cytotox	MCF10A rereplic	KB-3-1 cytotox	HT1080NT lethal	HT1080 IDH1KD tx	SW480 rerep
O=C(N/N=C/c1sc(=O)[nH]c1-[n+]1ccc2ccccc2c1)c1ccccc1[O-]	?	5.3%	8.2µM*	-19.4%	-20.0%	140.1%
S=C(NCc1ccc(Cl)cc1)NC1CCN(Cc2ccccc2)CC1	16.4µM*	?	?	23.1µM*	20.6µM*	16.4µM*
COc1ccc(NS(=O)(=O)c2cc(NC(=O)c3cc(F)c(F)cc3Cl)ccc2N2CCOCC2)cc1	i	-4.7%	i	-15.4%	-24.8%	?
CN1CCN(Cc2c(C(=O)N/N=C/c3cccc(Br)c3)nnn2-c2nonc2N)CC1	i	-4.6%	i	1.3%	0.0%	-13.7%
CC(C)(C)c1ccc(N/N=C(\C#N)S(=O)(=O)C(C)(C)C)cc1	?	5.9%	?	23.1µM*	?	7.1%
C=C(C)CNC(=S)NNC(=O)CCn1c2ccccc2c2ccccc21	18.4µM*	?	?	2.3%	-0.7%	?
Cc1ccccc1-n1nc2c(c1NC(=O)c1ccc(Br)o1)CSC2	13µM*	23.3%	i	0.1%	-0.2%	5.3%
O=C(CSc1ccc2ccccc2n1)N1CCC(c2noc3ccc(F)cc23)CC1	9.2µM*	?	i	-27.5%	-18.5%	9.2%
S=c1[nH]nc(Cn2nnc3ccccc32)n1-c1ccccc1	i	1.7%	i	7.5%	16.2%	2.5%
COc1cc(N)c(Cl)cc1C(=O)OCC(=O)N1CCCC1	i	-1.9%	i	21.8%	20.3%	-12.6%
CCCCn1c(SCc2cccc([N+](=O)[O-])c2)nc2ccsc2c1=O	2.31µM*	16.4µM*	i	0.2%	2.0%	-8.2%
CC(=O)Nc1cc(C(=O)OCC(=O)c2ccc(Cl)cc2Cl)ccc1C	?	7.6%	i	-5.6%	-1.8%	-5.2%
CCCc1nc2ccccc2c(C(=O)OCC(=O)Nc2cccc(S(=O)(=O)N3CCOCC3)c2)c1CC	?	?	?	?	?	11.4%
Cc1ccc(NC(=O)Cn2c(=O)c3ccc(Cl)cc3n3nncc23)cc1	i	/	i	/	/	/
O=C(Nc1ccccc1F)c1ccc(CN2CCc3ccccc3C2)cc1	20.6µM*	?	9.2µM*	-1.5%	-14.4%	?
Cc1ccc(CNC(=O)C2CCCN(c3nc4c(C)cc(C)cc4s3)C2)cc1 (configuration not stated)	i	/	i	/	/	/
COc1cccc(OC)c1/C(O)=C(\C#N)c1nc2ccccc2[nH]1	i	1.3%	i	17.8µM*	-25.5%	-14.0%
COc1ccc(CC(=O)NO)cc1OC	/	/	/	21.9%	22.0%	/
COc1cc(NC2=Nc3cccc4cccc2c34)cc(OC)c1OC	2.59µM*	?	i	?	?	?
CCOc1ccc(CCNC(=O)Cn2nc(CC)n3c(cc4c(OC)cccc43)c2=O)cc1OCC	i	/	i	/	/	/

Source: PubChem
